Read-out in assay [1]: Interleukin-1 alpha (IL1a), IL1A (gene 3552)
The assay can be described thus: BSK_LPS_IL1a: BioMAP Diversity Plus: LPS Assay for Interleukin-1 alpha (IL1a) Biomarker Activity (AID 2283080). The note with it: primary human HUVEC with PBMC; actives raise or lower the signal. The procedure, abridged: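 ELISA read-out of IL-1 alpha from a human primary vascular co-culture (endothelium plus PBMC) under LPS, sampled 24 hours post-dosing. Activity was fitted in both directions relative to DMSO controls.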

Read-out in assay [2]: Monocyte Chemoattractant Protein-1 (MCP1), CCL2 (gene 6347)
The assay can be described thus: BSK_LPS_MCP1: BioMAP Diversity Plus: LPS Assay for Monocyte Chemoattractant Protein-1 (MCP1) Biomarker Activity (AID 2283081). The note with it: primary human HUVEC with PBMC; actives raise or lower the signal. The procedure, abridged: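 Human endothelial–PBMC co-cultures were dosed with chemical, then LPS-driven MCP-1 levels were quantified by ELISA at 24 h. Activity in either direction was fitted versus DMSO negative control.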

The nature of assay [3]: BSK_LPS_PGE2: BioMAP Diversity Plus: LPS Assay for Prostaglandin E2 (PGE2) Biomarker Activity (AID 2283082).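 On AC50: secreted prostaglandin E2 measured by ELISA in LPS-stimulated co-culture.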 The note with it: primary human HUVEC with PBMC; actives raise or lower the signal. The procedure, abridged:
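LPS-activated HUVEC/PBMC co-culture; cmpd dosed, 24 h; PGE2 by ELISA; bidirectional fit vs DMSO; SRB (0.1%, TCA-fixed, 560 nm) in parallel plates for overt cytotox.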

Read-out in assay [4]: Macrophage colony-stimulating factor (MCSF), CSF1 (gene 1435)
The assay can be described thus: BSK_LPS_MCSF: BioMAP Diversity Plus: LPS Assay for Macrophage colony-stimulating factor (MCSF) Biomarker Activity (AID 2283083). The note with it: primary human HUVEC with PBMC; actives raise or lower the signal. In outline:
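ELISA readout of M-CSF after 24 h compound exposure in a human endothelial/PBMC co-culture. Activity, in either direction, is fitted relative to DMSO vehicle.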

Read-out in assay [5]: Tissue Factor, F3 (gene 2152)
As to the kind of experiment: BSK_LPS_TissueFactor: BioMAP Diversity Plus: LPS Assay for Tissue Factor Biomarker Activity (AID 2283084). The note with it: primary human HUVEC with PBMC; actives raise or lower the signal. The procedure, abridged: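 ELISA signal for cell-surface Tissue Factor (CD142) was read 24 h after compound dosing of an LPS-stimulated human endothelial–PBMC primary co-culture. Gain or loss of signal was scored relative to DMSO.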

Read-out in assay [6]: Tumor necrosis factor (Homo sapiens) (UniProt P01375)
As to the kind of experiment: BSK_LPS_TNFa: BioMAP Diversity Plus: LPS Assay for Tumour Necrosis Factor alpha (TNFa) Biomarker Activity (AID 2283085). The note with it: primary human HUVEC with PBMC; actives raise or lower the signal. The procedure, abridged:
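Read-out is ELISA of TNFa in primary human endothelial cell–PBMC co-cultures at 24 h after compound. Activity in either direction was fitted against DMSO.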

Read-out in assay [7]: Vascular cell adhesion molecule 1 (VCAM1), VCAM1 (gene 7412)
The assay can be described thus: BSK_LPS_VCAM1: BioMAP Diversity Plus: LPS Assay for Vascular cell adhesion molecule 1 (VCAM1) Biomarker Activity (AID 2283086). The note with it: primary human HUVEC with PBMC; actives raise or lower the signal. In outline: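 HUVEC + PBMC co-culture, LPS system; compound 24 h; VCAM-1 by ELISA; bidirectional fit vs DMSO control; parallel SRB (0.1%, TCA-fixed, 560 nm) for cytotoxicity.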

Read-out in assay [8]: CD38, CD38 (gene 952)
As to the kind of experiment: BSK_SAg_CD38: BioMAP Diversity Plus: SAg Assay for CD38 Biomarker Activity (AID 2283087). The note with it: primary human HUVEC with PBMC; actives raise or lower the signal. The procedure, abridged:
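Human HUVEC plus PBMC co-culture stimulated with superantigen; CD38 measured by ELISA 24 h after chemical dosing. Fluorescence read-out, bidirectional fit against DMSO; cytotoxicity tracked in parallel by SRB and Alamar Blue.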

Read-out in assay [9]: CD40, CD40 (gene 958)
As to the kind of experiment: BSK_SAg_CD40: BioMAP Diversity Plus: SAg Assay for CD40 Biomarker Activity (AID 2283088). The note with it: primary human HUVEC with PBMC; actives raise or lower the signal. The procedure, abridged:
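Compounds were dosed onto a human primary endothelial–PBMC co-culture, and after 24 h CD40 was quantified by ELISA using a fluorescence signal. Activity in either direction was fitted relative to DMSO.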

Read-out in assay [10]: CD69, CD69 (gene 969)
As to the kind of experiment: BSK_SAg_CD69: BioMAP Diversity Plus: SAg Assay for CD69 Biomarker Activity (AID 2283089).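 On AC50: cell surface CD69 protein quantified by ELISA with fluorescence detection.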 The note with it: primary human HUVEC with PBMC; actives raise or lower the signal. The procedure, abridged: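 Primary human vascular co-culture (umbilical vein endothelium with peripheral blood mononuclear cells) exposed to test chemical for 24 h. CD69 levels quantified by fluorescence ELISA; DMSO served as negative control for bidirectional fitting.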

Read-out in assay [11]: Monocyte Chemoattractant Protein-1 (MCP1), CCL2 (gene 6347)
As to the kind of experiment: BSK_SAg_MCP1: BioMAP Diversity Plus: SAg Assay for Monocyte Chemoattractant Protein-1 (MCP1) Biomarker Activity (AID 2283090). The note with it: primary human HUVEC with PBMC; actives raise or lower the signal. The procedure, abridged:
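MCP-1 levels in the endothelial–PBMC SAg co-culture were quantified by ELISA at 24 h post-dosing; both increases and decreases versus DMSO scored. Cytotoxicity monitored by SRB total protein in parallel cultures.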

Read-out in assay [12]: E-selectin (Homo sapiens) (UniProt P16581)
The assay can be described thus: BSK_SAg_Eselectin: BioMAP Diversity Plus: SAg Assay for Eselectin Biomarker Activity (AID 2283091). The note with it: primary human HUVEC with PBMC; actives raise or lower the signal. In outline: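 Co-culture: HUVEC + PBMC. Dose compound; 24 h. ELISA for E-selectin. Bidirectional fit vs DMSO.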

Read-out in assay [13]: Monokine induced gamma interferon (MIG), CXCL9 (gene 4283)
As to the kind of experiment: BSK_SAg_MIG: BioMAP Diversity Plus: SAg Assay for Monokine induced gamma interferon (MIG) Biomarker Activity (AID 2283092). The note with it: primary human HUVEC with PBMC; actives raise or lower the signal. The procedure, abridged:
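Endothelial cells and PBMC were co-cultured, exposed to test chemicals, and sampled 24 h later. MIG was measured by ELISA, and responses were fitted in both directions relative to DMSO.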

Assay [14] is described as follows: BSK_SAg_PBMCCytotoxicity: PBMC Cytotoxicity Assessment in the BioMAP Diversity Plus: SAg Assay (AID 2283093).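 Further: PBMC viability measured as Alamar Blue reduction fluorescence at 546/580 nm; fitted both ways against DMSO so a hit may be loss or gain of signal.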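 On AC50: PBMC superantigen activated with SEB plus TSST-1 one hour after compound addition.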 The note with it: primary human HUVEC with PBMC. The procedure, abridged:
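HUVEC/PBMC co-culture; PBMC exposed to chemical 1 h before SEB and TSST-1 activation (20 ng/mL each), incubated 90 h, then Alamar Blue 6 h, fluorescence 546/580 nm. Bidirectional fit versus DMSO baseline.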

Read-out in assay [15]: Interleukin-8 (IL8), CXCL8 (gene 3576)
As to the kind of experiment: BSK_SAg_IL8: BioMAP Diversity Plus: SAg Assay for Interleukin-8 (IL8) Biomarker Activity (AID 2283094). The note with it: primary human HUVEC with PBMC; actives raise or lower the signal. The procedure, abridged: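 ELISA read-out of IL-8 in a primary human vascular co-culture (umbilical vein endothelium plus PBMC), taken 24 h after compound addition. Values derive from bidirectional fits against DMSO negative controls.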

Assay [16] is described as follows: BSK_SAg_Proliferation: Cell Proliferation Assessment in the BioMAP Diversity Plus: SAg Assay (AID 2283095).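 Further: relative cell number as total protein by SRB absorbance in sub-confluent culture.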 The note with it: primary human HUVEC with PBMC. The procedure, abridged: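 Cells (endothelium plus PBMC, human primary) were dosed with chemical, cultured 96 h, fixed in 10% TCA and stained with 0.1% SRB. Absorbance at 560 nm gave relative protein, fitted bidirectionally relative to DMSO.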

Assay [17] in a line: BSK_SAg_SRB: Viability Assessment in the BioMAP Diversity Plus: SAg Assay (AID 2283096).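 Further: cells read one day after compound addition; hits may be either gain or loss of signal compared with DMSO.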 The note with it: primary human HUVEC with PBMC. The procedure, abridged:
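Human umbilical vein endothelial cells co-cultured with PBMC, read 24 h after compound dosing. Total protein measured by sulforhodamine B staining (0.1% SRB after 10% TCA fixation, absorbance 560 nm); bidirectional fit versus DMSO baseline.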

In assay [18] the target is human CYP2D6, CYP2D6 (gene 1565) (UniProt P10635). The assay can be described thus: NVS_ADME_hCYP2D6: NovaScreen (NVS) CYP450-related Enzyme Activity (ADME) Assay for human CYP2D6 (AID 2283107; active means hit-call score of the fitted dose curve at least 0.9, where 1 is the maximum). The procedure, abridged:
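Insect-cell recombinant enzyme + fluorogenic substrate, cell-free; 1 h incubation; fluorescence intensity readout. Acetonitrile = neg. ctrl/baseline. Single-point 10 uM, duplicate; follow-up concentration series.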

Assay [19] addresses human CYP2C9, CYP2C9 (gene 1559) (UniProt P11712). The assay can be described thus: NVS_ADME_hCYP2C9: NovaScreen (NVS) CYP450-related Enzyme Activity (ADME) Assay for human CYP2C9 (AID 2283108; active means hit-call score of the fitted dose curve at least 0.9, where 1 is the maximum). The procedure, abridged:
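Recombinant human CYP2C9 expressed in SF9 cells, fluorogenic substrate, fluorescence read 0.75 h after dosing. Chemicals first run in duplicate at 10 uM, with actives followed in concentration series; loss of signal versus acetonitrile baseline.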

Where “and” joins values, the source holds several entries; their conditions need not be identical. Equal values may be shown once. Inconclusive results are not listed. Calls of active or inactive are those of the source. How the source made its calls, unless noted: active means hit-call score of the fitted dose curve at least 0.9, where 1 is the maximum; inactive means score below 0.9.

The AC50 is the concentration giving half of the maximal activity seen.

Sequence of Tumor necrosis factor (Homo sapiens) (P01375 whole entry, looked up): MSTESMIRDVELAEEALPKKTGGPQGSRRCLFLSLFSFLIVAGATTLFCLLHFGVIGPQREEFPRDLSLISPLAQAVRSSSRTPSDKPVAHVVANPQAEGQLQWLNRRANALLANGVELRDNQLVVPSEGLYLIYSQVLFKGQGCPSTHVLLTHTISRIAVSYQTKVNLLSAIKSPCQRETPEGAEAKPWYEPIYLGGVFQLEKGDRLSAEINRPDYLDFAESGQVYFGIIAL
Sequence of E-selectin (Homo sapiens) (P16581 whole entry, looked up): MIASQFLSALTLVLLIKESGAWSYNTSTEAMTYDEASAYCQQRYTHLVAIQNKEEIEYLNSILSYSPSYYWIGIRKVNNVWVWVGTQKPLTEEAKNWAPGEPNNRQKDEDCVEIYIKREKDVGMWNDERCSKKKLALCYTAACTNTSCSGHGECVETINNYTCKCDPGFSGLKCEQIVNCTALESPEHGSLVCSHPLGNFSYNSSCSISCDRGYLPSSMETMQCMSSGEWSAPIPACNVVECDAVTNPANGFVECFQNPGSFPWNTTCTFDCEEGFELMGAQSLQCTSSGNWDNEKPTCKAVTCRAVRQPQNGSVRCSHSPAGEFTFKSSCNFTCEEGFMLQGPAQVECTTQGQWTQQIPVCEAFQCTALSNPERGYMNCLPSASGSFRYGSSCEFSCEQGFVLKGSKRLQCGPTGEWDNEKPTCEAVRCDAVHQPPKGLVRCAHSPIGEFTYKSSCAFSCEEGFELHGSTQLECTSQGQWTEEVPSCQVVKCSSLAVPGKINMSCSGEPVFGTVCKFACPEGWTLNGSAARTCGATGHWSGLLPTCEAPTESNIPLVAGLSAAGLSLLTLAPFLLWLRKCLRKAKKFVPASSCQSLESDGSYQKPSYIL
Sequence of human CYP2C9, CYP2C9 (gene 1559) (P11712 whole entry, looked up): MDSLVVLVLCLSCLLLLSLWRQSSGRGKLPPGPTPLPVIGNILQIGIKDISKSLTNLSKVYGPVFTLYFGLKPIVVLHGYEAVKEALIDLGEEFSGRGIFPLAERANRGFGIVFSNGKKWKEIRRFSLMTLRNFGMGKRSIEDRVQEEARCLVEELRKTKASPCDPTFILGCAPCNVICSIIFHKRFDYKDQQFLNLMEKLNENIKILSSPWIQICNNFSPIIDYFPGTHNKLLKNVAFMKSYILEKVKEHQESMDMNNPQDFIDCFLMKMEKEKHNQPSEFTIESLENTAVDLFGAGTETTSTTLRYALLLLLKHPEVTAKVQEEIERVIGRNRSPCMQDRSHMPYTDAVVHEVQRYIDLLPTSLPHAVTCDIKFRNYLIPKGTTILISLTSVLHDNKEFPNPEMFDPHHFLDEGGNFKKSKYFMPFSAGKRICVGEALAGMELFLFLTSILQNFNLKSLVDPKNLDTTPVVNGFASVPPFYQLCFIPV
Sequence of human CYP2D6, CYP2D6 (gene 1565) (P10635 whole entry, looked up): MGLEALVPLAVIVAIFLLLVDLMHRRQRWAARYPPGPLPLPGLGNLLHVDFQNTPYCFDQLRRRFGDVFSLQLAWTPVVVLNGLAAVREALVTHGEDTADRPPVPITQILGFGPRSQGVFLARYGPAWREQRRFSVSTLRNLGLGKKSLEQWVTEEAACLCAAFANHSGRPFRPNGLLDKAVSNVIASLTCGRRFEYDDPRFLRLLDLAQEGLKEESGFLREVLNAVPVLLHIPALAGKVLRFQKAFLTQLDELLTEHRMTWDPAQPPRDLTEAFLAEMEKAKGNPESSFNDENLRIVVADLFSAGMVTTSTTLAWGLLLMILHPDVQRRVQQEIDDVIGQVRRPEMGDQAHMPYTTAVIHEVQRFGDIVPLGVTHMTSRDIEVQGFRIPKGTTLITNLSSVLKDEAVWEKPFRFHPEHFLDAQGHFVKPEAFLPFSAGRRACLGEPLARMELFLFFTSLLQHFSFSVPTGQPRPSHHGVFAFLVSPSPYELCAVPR

For the molecule `CCCCNc1ccccc1`, the result in assay [1], in assay [2], in assay [3], in assay [4], in assay [5] and in assay [6] was inactive. The outcome in assay [7], in [8], in assay [9], in [10], in assay [11] and in [12] was inactive. The outcome in assay [13], in assay [14], in [15], in assay [16] and in [17] was inactive.
With `Oc1ccc(Nc2ccccc2)cc1`, the outcome in assay [1], in [2], in assay [4], in [5], in assay [6] and in assay [13] was inactive. The result in assay [15], in assay [17] and in assay [18] was inactive. For the same molecule, the AC50 in assay [3] was 0.668 µM (active); in assay [7], 20 µM (active); in [8], 20 µM (active); in assay [9], 8.57 µM (active); in assay [10], 14 µM (active); in assay [11], 20 µM (active). Moreover, the AC50 in assay [12] is 25.1 µM (active); in [14], 3.57 µM (active); in [16] it was 3.84 µM (active); in assay [19], 0.451 µM (active).
Take `Cc1ccc(S(=O)(=O)OCC(F)(F)C(F)(F)C(F)(F)C(F)(F)C(F)(F)C(F)F)cc1`: the outcome in assay [1], in assay [2], in assay [3], in assay [4], in assay [5] and in assay [6] was inactive. For the same molecule, the outcome in assay [7], in assay [8], in assay [9], in assay [10], in [11] and in assay [12] was inactive. Moreover, the outcome in [13], in assay [14], in [15] and in [16] was inactive. For the same molecule, in [17], the AC50 was 44 µM (active) and 37.4 µM (active).
On to `Nc1ccc([N+](=O)[O-])cc1O`, for which the outcome in assay [1], in [2], in assay [3], in assay [4], in assay [5] and in [6] was inactive. The outcome in [7], in assay [8], in assay [9], in assay [10], in assay [11] and in assay [12] was inactive. Moreover, the result in assay [13], in assay [14], in assay [15], in [16] and in assay [17] was inactive. Also, the AC50 in assay [18] is 3.87 µM (active); in assay [19], 3.74 µM (active).
Regarding `FC(F)(Br)C(F)(F)C(F)(F)C(F)(F)C(F)(F)C(F)(F)Br`, the result in assay [1], in assay [2], in assay [3], in assay [4], in [5] and in [6] was inactive. The result in assay [7], in assay [8], in [9], in [10], in [11] and in assay [12] was inactive. The result in [13], in [14], in assay [15], in assay [16] and in [17] was inactive.
